Experimental findings from the supplement of paper PMC10849652 are described below.

Targets with a hit are over-represented here; the source holds about 7,900 in all. About 0.6% of all pairs of compound and target were hits. Values without a mark were called inactive.

UniProt O15228, sequence (O15228 whole entry, looked up): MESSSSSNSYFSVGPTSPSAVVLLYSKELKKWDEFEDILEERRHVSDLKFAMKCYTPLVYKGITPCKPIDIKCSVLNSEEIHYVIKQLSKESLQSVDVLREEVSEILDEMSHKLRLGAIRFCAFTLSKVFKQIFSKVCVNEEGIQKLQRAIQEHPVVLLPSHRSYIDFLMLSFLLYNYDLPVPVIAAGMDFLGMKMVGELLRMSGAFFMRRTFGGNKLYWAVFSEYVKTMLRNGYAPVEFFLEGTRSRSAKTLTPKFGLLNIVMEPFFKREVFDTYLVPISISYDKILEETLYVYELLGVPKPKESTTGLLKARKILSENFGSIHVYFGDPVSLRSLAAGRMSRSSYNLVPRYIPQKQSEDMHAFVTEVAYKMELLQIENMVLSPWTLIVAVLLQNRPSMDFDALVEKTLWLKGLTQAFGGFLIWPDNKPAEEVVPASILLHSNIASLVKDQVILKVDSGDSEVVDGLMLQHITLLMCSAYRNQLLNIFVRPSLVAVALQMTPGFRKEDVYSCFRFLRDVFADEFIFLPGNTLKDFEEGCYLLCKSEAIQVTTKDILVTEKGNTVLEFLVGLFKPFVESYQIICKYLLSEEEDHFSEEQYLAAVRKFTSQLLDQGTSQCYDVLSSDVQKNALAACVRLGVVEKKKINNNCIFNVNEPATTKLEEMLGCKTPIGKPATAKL
UniProt O15347, sequence (O15347 whole entry, looked up): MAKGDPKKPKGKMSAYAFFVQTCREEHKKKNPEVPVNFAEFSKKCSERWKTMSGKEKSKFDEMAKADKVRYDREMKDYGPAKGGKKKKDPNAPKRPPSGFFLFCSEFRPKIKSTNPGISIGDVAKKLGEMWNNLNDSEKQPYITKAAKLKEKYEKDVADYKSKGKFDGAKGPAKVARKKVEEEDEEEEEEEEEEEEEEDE
UniProt P36969, sequence (P36969 whole entry, looked up): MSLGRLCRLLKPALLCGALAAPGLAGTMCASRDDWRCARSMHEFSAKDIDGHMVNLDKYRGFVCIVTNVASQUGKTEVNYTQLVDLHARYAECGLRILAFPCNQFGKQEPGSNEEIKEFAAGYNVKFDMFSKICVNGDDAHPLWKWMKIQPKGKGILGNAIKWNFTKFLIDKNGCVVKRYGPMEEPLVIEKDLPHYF
UniProt P62879, sequence (P62879 whole entry, looked up): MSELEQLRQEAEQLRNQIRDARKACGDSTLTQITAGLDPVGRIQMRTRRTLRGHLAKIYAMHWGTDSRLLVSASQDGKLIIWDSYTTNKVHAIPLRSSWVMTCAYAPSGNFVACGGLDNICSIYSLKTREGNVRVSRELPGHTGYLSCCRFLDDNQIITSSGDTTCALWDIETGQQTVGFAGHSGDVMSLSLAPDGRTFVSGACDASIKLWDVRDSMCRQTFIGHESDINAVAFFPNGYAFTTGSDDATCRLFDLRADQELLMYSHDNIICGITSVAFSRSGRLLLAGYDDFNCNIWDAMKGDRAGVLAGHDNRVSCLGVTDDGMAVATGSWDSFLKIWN
UniProt Q53GQ0, sequence (Q53GQ0 whole entry, looked up): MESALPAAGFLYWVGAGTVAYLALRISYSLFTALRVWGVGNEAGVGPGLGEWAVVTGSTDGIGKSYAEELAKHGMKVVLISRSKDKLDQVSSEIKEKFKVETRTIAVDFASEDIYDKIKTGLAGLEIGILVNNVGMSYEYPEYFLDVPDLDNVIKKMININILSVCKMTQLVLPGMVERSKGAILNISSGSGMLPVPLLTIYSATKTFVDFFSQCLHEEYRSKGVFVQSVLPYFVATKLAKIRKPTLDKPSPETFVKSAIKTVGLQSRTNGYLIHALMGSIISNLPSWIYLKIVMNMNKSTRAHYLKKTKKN
UniProt Q00403, sequence (Q00403 whole entry, looked up): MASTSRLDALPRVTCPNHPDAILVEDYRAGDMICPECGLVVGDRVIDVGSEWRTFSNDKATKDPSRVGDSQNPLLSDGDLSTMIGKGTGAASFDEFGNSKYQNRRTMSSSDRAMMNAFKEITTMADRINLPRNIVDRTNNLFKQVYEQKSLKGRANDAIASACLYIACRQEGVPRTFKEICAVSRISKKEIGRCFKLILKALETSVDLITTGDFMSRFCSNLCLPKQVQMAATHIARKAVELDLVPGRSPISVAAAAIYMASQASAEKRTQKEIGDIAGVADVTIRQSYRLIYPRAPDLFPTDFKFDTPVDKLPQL
UniProt Q9UJY4, sequence (Q9UJY4 whole entry, looked up): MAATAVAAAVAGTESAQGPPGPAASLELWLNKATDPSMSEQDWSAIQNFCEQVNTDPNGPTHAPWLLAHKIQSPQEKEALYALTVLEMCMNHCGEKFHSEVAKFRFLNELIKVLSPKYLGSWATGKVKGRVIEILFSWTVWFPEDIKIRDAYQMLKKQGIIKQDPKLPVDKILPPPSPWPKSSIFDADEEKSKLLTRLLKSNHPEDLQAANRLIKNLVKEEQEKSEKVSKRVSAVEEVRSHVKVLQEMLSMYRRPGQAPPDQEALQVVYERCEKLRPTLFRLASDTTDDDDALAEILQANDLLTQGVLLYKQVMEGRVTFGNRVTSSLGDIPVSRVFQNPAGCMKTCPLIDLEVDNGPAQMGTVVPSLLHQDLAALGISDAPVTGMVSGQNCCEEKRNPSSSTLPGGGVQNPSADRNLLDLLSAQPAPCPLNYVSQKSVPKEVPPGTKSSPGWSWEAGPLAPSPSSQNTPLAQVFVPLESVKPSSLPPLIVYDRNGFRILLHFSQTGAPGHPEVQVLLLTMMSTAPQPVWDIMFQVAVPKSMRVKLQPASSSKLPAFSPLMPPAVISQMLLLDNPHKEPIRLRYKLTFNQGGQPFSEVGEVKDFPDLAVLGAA
UniProt Q86VS8, sequence (Q86VS8 whole entry, looked up): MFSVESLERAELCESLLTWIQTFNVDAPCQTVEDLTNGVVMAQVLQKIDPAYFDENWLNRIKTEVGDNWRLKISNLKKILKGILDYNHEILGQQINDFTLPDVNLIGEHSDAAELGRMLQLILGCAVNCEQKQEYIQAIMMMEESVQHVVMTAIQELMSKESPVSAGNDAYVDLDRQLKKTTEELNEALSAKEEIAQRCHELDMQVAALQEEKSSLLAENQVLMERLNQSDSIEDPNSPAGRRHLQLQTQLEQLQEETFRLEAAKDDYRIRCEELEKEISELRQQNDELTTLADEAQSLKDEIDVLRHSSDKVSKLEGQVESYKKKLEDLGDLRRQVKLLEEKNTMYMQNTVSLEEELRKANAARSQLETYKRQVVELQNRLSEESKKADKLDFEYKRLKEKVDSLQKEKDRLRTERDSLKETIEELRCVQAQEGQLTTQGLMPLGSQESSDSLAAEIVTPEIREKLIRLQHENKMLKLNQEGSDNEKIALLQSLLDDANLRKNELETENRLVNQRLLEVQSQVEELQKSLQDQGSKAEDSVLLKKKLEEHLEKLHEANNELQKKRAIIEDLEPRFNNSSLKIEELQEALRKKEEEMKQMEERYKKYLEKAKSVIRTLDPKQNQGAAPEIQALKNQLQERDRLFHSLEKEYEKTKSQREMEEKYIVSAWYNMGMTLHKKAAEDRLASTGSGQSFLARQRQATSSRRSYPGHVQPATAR
UniProt O00458, sequence (O00458 whole entry, looked up): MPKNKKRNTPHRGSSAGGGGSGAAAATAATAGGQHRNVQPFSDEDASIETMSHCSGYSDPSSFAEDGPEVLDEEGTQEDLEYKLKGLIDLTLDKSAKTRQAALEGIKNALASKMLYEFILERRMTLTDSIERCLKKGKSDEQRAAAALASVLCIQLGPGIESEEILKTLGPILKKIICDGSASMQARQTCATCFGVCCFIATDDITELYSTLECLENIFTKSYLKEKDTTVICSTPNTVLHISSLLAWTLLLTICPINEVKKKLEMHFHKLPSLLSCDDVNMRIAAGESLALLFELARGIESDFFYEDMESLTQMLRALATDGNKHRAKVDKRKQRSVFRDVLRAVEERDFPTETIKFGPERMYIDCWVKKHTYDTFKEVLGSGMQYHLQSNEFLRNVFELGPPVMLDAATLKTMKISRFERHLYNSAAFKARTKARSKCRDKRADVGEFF
UniProt P49840, sequence (P49840 whole entry, looked up): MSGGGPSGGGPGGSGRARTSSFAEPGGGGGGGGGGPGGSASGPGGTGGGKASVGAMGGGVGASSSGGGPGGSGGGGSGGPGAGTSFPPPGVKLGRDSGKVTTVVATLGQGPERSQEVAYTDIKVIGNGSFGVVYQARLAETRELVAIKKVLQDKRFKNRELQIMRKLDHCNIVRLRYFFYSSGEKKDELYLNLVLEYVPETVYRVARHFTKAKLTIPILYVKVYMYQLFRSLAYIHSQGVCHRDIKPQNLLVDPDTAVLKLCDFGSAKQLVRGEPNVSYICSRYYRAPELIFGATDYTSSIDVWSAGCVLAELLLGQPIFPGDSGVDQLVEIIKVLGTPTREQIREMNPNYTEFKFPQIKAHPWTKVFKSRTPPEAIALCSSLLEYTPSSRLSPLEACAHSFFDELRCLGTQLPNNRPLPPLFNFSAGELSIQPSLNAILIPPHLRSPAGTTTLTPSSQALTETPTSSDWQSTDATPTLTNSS
UniProt Q9H4A6, sequence (Q9H4A6 whole entry, looked up): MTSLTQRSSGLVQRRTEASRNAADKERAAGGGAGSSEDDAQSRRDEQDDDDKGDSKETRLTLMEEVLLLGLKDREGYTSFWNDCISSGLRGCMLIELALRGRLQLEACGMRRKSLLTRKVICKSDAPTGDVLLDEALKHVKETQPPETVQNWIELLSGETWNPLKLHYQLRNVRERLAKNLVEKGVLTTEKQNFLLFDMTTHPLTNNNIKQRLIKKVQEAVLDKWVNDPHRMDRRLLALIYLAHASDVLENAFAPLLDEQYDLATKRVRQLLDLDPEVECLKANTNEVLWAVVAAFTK
UniProt P52657, sequence (P52657 whole entry, looked up): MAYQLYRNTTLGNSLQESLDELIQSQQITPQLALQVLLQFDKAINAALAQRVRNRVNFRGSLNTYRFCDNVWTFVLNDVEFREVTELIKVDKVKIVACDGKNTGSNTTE
UniProt Q7Z4H3, sequence (Q7Z4H3 whole entry, looked up): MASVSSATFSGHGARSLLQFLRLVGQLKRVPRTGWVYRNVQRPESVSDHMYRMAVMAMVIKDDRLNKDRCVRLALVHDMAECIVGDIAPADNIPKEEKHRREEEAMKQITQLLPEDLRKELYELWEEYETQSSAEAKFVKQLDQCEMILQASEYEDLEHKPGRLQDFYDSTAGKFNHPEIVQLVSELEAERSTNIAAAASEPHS

Compound in the first test: CC1=C(C(CC(=O)N1)C2=CC=C(C=C2)C(F)(F)F)C(=O)NC3=C(C=C4C(=C3)C=NN4)F
Briefly: log2 fold change, soluble protein after heating vs DMSO (PISA); higher = thermal stabilisation; K562 cells, 10 uM, 30 min; active = over 0.2 and 3.5 SD of the protein, either way, in both replicates (recomputed). The procedure, abridged: (§1)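 K562 cells at 2×10^6 cells/mL were treated with 10 μM compound for 30 min. Aliquots were heated for 3 min across 48°C-58°C, pooled, and extracted in PBS with 0.5% NP-40 at 4°C; soluble protein was the supernatant after 21,000xg for 90 min. Soluble protein was quantified by TMTpro 16plex LC-MS/MS with channel sums equalised, and reported as log2 fold change in thermal stability against DMSO controls, with values from duplicates.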
Take GNB2 (UniProt P62879): the log2 fold change is -0.034.

As for GTF2B (UniProt Q00403), the log2 fold change was -0.026.

Take GTF2E1 (UniProt P29083): the log2 fold change was 0.003.

In the case of GPX4 (UniProt P36969), the log2 fold change was 0.002.

Turning to HMGB3 (UniProt O15347), the log2 fold change is -0.003.

GAPVD1 isoform 6 (UniProt Q14C86): the log2 fold change was 0.003.

On to FNTB (UniProt P49356), for which the log2 fold change was -0.146.

Take FKBP4 (UniProt Q02790): the log2 fold change is -0.019.

IFRD1 (UniProt O00458): the log2 fold change was -0.095.

For IFT80 isoform 3 (UniProt Q9P2H3), the log2 fold change is -0.085.

In the case of IFI30 (UniProt P13284), the log2 fold change is -0.008.

Consider GALNT1 (UniProt Q10472), for which the log2 fold change is -0.001.

Consider FUBP3 (UniProt Q96I24), for which the log2 fold change was -0.022.

Regarding ICMT (UniProt O60725), the log2 fold change was -0.171.

Regarding GCC2 (UniProt Q8IWJ2), the log2 fold change was 0.085.

Consider HIC2 (UniProt Q96JB3), for which the log2 fold change is 0.015.

Consider HRC (UniProt P23327), for which the log2 fold change is 0.011.

For the target HSD17B12 (UniProt Q53GQ0), the log2 fold change is 0.015.

As for HMGCR isoform 3 (UniProt P04035), the log2 fold change is 0.011.

With GOLPH3 (UniProt Q9H4A6), the log2 fold change was 0.

Regarding GEMIN5 (UniProt Q8TEQ6), the log2 fold change is 0.004.

With FUCA2 (UniProt Q9BTY2), the log2 fold change was -0.036.

With HNRNPH1 (UniProt P31943), the log2 fold change was 0.011.

In the case of GNPAT (UniProt O15228), the log2 fold change is 0.004.

In the case of GOPC (UniProt Q9HD26), the log2 fold change was -0.118.

HPCAL1 (UniProt P37235): the log2 fold change is 0.001.

In the case of GTF2A2 (UniProt P52657), the log2 fold change is 0.016.

Consider GSK3A (UniProt P49840), for which the log2 fold change is 0.011.

Consider HBQ1 (UniProt P09105), for which the log2 fold change was 0.027.

HOOK3 (UniProt Q86VS8): the log2 fold change was 0.008.

On to HEXA (UniProt P06865), for which the log2 fold change is -0.003.

On to GGA2 (UniProt Q9UJY4), for which the log2 fold change was -0.04.

In the case of HNRNPC isoform 2 (UniProt P07910), the log2 fold change is -0.01.

In the case of H2AFX (UniProt P16104), the log2 fold change is -0.019.

For HDDC2 (UniProt Q7Z4H3), the log2 fold change was -0.006.

Compound in another test: CC1=C(C2=C(C=C1)C(=O)C3=CC=CC=C3N2CCCN)C
Described as above. The procedure, abridged: as §1
On to GNB2 (UniProt P62879), for which the log2 fold change is 0.076.

With GTF2B (UniProt Q00403), the log2 fold change is 0.07.

As to GTF2E1 (UniProt P29083), the log2 fold change is -0.007.

With GPX4 (UniProt P36969), the log2 fold change is 0.02.

With HMGB3 (UniProt O15347), the log2 fold change was 0.016.

Take GAPVD1 isoform 6 (UniProt Q14C86): the log2 fold change was -0.003.

Take FNTB (UniProt P49356): the log2 fold change was -0.087.

Take FKBP4 (UniProt Q02790): the log2 fold change was 0.013.

Take IFRD1 (UniProt O00458): the log2 fold change was -1.05 (active).

With IFT80 isoform 3 (UniProt Q9P2H3), the log2 fold change is 0.073.

For the target IFI30 (UniProt P13284), the log2 fold change is -0.099.

For the target GALNT1 (UniProt Q10472), the log2 fold change was 0.021.

FUBP3 (UniProt Q96I24): the log2 fold change was 0.387 (active).

As for ICMT (UniProt O60725), the log2 fold change was 0.147.

As for GCC2 (UniProt Q8IWJ2), the log2 fold change was -0.091.

Consider HIC2 (UniProt Q96JB3), for which the log2 fold change is 0.088.

For the target HRC (UniProt P23327), the log2 fold change is -0.033.

Regarding HSD17B12 (UniProt Q53GQ0), the log2 fold change was 0.031.

HMGCR isoform 3 (UniProt P04035): the log2 fold change is -0.044.

As to GOLPH3 (UniProt Q9H4A6), the log2 fold change is -0.028.

With GEMIN5 (UniProt Q8TEQ6), the log2 fold change was -0.28 (active).

As for FUCA2 (UniProt Q9BTY2), the log2 fold change was -0.12.

Regarding HNRNPH1 (UniProt P31943), the log2 fold change was -0.045.

Consider GNPAT (UniProt O15228), for which the log2 fold change was 0.024.

In the case of GOPC (UniProt Q9HD26), the log2 fold change is 0.085.

As to HPCAL1 (UniProt P37235), the log2 fold change was -0.041.

Consider GTF2A2 (UniProt P52657), for which the log2 fold change is -0.357 (active).

Consider GSK3A (UniProt P49840), for which the log2 fold change is 0.022.

In the case of HBQ1 (UniProt P09105), the log2 fold change is 0.147.

Take HOOK3 (UniProt Q86VS8): the log2 fold change is 0.02.

In the case of HEXA (UniProt P06865), the log2 fold change was -0.05.

In the case of GGA2 (UniProt Q9UJY4), the log2 fold change was 0.032.

Regarding HNRNPC isoform 2 (UniProt P07910), the log2 fold change was -0.629.

Turning to H2AFX (UniProt P16104), the log2 fold change was 1.02 (active).

Turning to HDDC2 (UniProt Q7Z4H3), the log2 fold change is -0.007.
